According to the supplement of paper PMC10338343:
± gives the standard deviation.

Tested on: EfPiwi piRISC loaded with piRNA #1 (26 nt)
Test: pre-steady-state target cleavage rate (min^-1); auxiliary factor: 500 nM Ephydatia muelleri Gtsf1; guide: piRNA #1 5'p-UGAGGUAGUAGGUUGUAUAGUAUCCA; MIWI and MILI are mouse PIWI proteins and EfPiwi is from a freshwater sponge; tags in brackets are library labels; higher = faster piRNA-guided slicing of the target
Procedure, shortened: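 For Cleave-'n-Seq, a transcribed, DNA-blocked target RNA library […] met 1 nM active affinity-purified piRISC with one synthetic guide at 33 °C for 0–8 or 0–960 min in HEPES–potassium acetate buffer, with or without 500 nM GTSF1 partner protein. Uncleaved targets were sequenced and normalised to depth and weakly complementary targets, with three trials pooled and k3 capped at 0.0001 min^-1. A burst-and-steady-state fit supplied the pre-steady-state cleavage rate.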

GGAGACGAUACUAUACAACGAACUACCUCA and GGAGUGGAAACUAUACAACGUACUACCUCA are within error of each other in “pre-steady-state target cleavage rate” value: 0.00251 ± 0.0024 for the first, 0.00364 ± 0.0017 for the second.

First: GGAGUGGAUACUAUACAGCCUACUACCUCA
Second: GGAGACGAUACUAUUCAACCUACUACCACA
The “pre-steady-state target cleavage rate” value of the first is higher: 0.216 ± 0.073 for the first, 0.00322 ± 0.0017 for the second.

GGAGACCAUCCUAUACAACCUACUACCUCA and GGAGACCUAUCUAUACAACCUGCUACCUCA are within error of each other in “pre-steady-state target cleavage rate” value: 0.01 ± 0.006 for the first, 0.00697 ± 0.0045 for the second.

GGAGAGGAAACUAUACAACCAACUACCUCA and GGAGACCUUACUAUACAACACUACUACCUCA are within error of each other in “pre-steady-state target cleavage rate” value: 0.00523 ± 0.0026 for the first, 0.0118 ± 0.0053 for the second.

GGAGACCUAACUAUACCAACCUACUACCUCA and GGAGACGAUACUAUACAUCCUACUACCUCA are within error of each other in “pre-steady-state target cleavage rate” value: 0.00536 ± 0.0036 for the first, 0.00772 ± 0.0032 for the second.

GGAGUGGAUACUAUACAACCUUCUUCCUCA and GGAGUGGAUACUAUACAUACCUACUACCUCA are within error of each other in “pre-steady-state target cleavage rate” value: 0.00355 ± 0.0026 for the first, 0.0107 ± 0.0063 for the second.

GGAGAGGAUACUAUACAACCUUCUACGUCA and GGAGACCAUACUAUACAACCAACUAGCUCA are within error of each other in “pre-steady-state target cleavage rate” value: 0.00356 ± 0.0021 for the first, 0.0061 ± 0.0043 for the second.

First: GGAGUGGAUACUAUACAACCUUCUACCUGA
Second: GGAGACCUAUGUGAUACAACCUACUACCUCA
The “pre-steady-state target cleavage rate” value of the first is lower: 0.00359 ± 0.0018 for the first, 0.0129 ± 0.0064 for the second.

GGAGACCAUACUAUACAACCUAGUACGUCA and GGAGACGAUACUAUACAAGCCUACUACCUCA are within error of each other in “pre-steady-state target cleavage rate” value: 0.00483 ± 0.0024 for the first, 0.00444 ± 0.0036 for the second.

GGAGACCAUACUAUACAAUCCUACUACCUCA and GGAGAGGAUACUAUACAACCUUGAACCUCA are within error of each other in “pre-steady-state target cleavage rate” value: 0.00501 ± 0.0032 for the first, 0.00408 ± 0.004 for the second.

GGAGACCAUACUAUACAACCUUACUACCUCA and “GGAGACGAUACUAUACAACCUACUUGGAGA [g7:g24:cont:t1A]” are within error of each other in “pre-steady-state target cleavage rate” value: 0.00561 ± 0.0036 for the first, 0.00429 ± 0.0022 for the second.

GGAGAGGAUACUAUACAACCUAGUACCACA and GGAGAGGAUACUAUACAACCUAGAACCUCA are within error of each other in “pre-steady-state target cleavage rate” value: 0.00381 ± 0.0016 for the first, 0.00379 ± 0.0022 for the second.

GGAGACCUAACUAUACAACCUAGUACGUCA and GGAGUGGAUACUAUACAACCUAGUUCCUCA are within error of each other in “pre-steady-state target cleavage rate” value: 0.00403 ± 0.0029 for the first, 0.00239 ± 0.0021 for the second.

GGAGACCUAACUAUACAACCUAGUAGCUCA and GGAGACGAUACUAUACAACCUUACUACCUCA are within error of each other in “pre-steady-state target cleavage rate” value: 0.00484 ± 0.0035 for the first, 0.00805 ± 0.0039 for the second.

GGAGUGGAUACUAUACAACCUAGUAGCUCA and GGAGAGGAAACAAUACAACCUACUACCUCA are within error of each other in “pre-steady-state target cleavage rate” value: 0.00485 ± 0.0018 for the first, 0.00675 ± 0.004 for the second.

Going from GGAGACCUAUGAUAACAACCUACUAGCACA to GGAGACCUUACUAUACAACCUUCUACCUGA, the “pre-steady-state target cleavage rate” value rises from under 0.0001 to 0.00341 ± 0.0028.

GGAGAGGAUACUAUACAAGCCUACUACCUCA and GGAGACCAUACUAUACAACCUGACUACCUCA are within error of each other in “pre-steady-state target cleavage rate” value: 0.00835 ± 0.005 for the first, 0.00545 ± 0.0032 for the second.

First: GGAGACCUAACUAUACAACCUUCUACCUCA
Second: GGAGACCUAUGAUAUGUACCUAUUACCUCA
The “pre-steady-state target cleavage rate” value of the first is higher: 0.00554 ± 0.0031 for the first, under 0.0001 for the second.

First: GGAGAGGAUACUAUACAAUCUACUACCUCA
Second: GGAGUGGAUACUAUACAACCUACUUCCUGA
The “pre-steady-state target cleavage rate” value of the first is higher: 0.0116 ± 0.0062 for the first, 0.00267 ± 0.0023 for the second.

GGAGUGGAUACUAUACGAACCUACUACCUCA and GGAGUGGAUACUAUACAACCUGACUACCUCA are within error of each other in “pre-steady-state target cleavage rate” value: 0.00789 ± 0.0039 for the first, 0.00415 ± 0.002 for the second.
